Test [1] has as its target Protein phosphatase 1D (Homo sapiens) (UniProt O15297). The test is described as follows: Rhodamine-PBP qHTS Assay for Modulators of WT P53-Induced Phosphatase 1 (WIP1) (AID 1347425; active = well fitted curve in the direction sought with a large enough effect; an effect the other way counts as inactive or inconclusive; also: % of control where 0% means no effect). A digest of the protocol:
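Steps: enzyme with Rh-PBP sensor and compounds, room-temperature incubation of 1 hr, baseline read, addition of VEPPL-pS-QETFS (10 uM final), kinetic fluorescence reads at 525/598 nm. Activity equals final minus baseline signal.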

Test [2] is described as follows: Primary qHTS for Huh7 cytotoxicity: counterscreen for inhibitors of MERS-S pseudotyped particle cell entry (AID 1479147; also: potency is read from the fitted curve at half-maximal effect). (Quantitative high-throughput screening tests each substance at several concentrations.)
Test [3] is described as follows: Primary qHTS for inhibitors of MERS-S pseudo-typed particle cell entry (AID 1479149). Also: nearly all actives have a fitted effect of over 60% in size.
Test [4] is described as follows: Primary qHTS for Vero E6 cytotoxicity: counterscreen for inhibitors of SARS-S pseudo-typed particle cell entry (AID 1479150).
Test [5] can be described thus: Primary qHTS for inhibitors of La Crosse Virus (LACV) - induced cell death in SH-SY5Y cells (AID 1508616; active = well fitted curve in the direction sought with a large enough effect; an effect the other way counts as inactive or inconclusive;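 also: top concentration of the series differs between compounds; 0% = infected DMSO wells and 100% = uninfected DMSO wells; higher means more rescue of cells from virus-induced death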). In a few lines:
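SH-SY5Y, 6000 cells/well; cpd via pin tool in DMSO; LACV 0.01 MOI; 6 d 37C 5% CO2; ATPLite, 5 min RT; luminescence normalized to ±virus DMSO controls.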

The target in test [6] is Calcium and integrin-binding protein 1 (Homo sapiens) (UniProt Q99828). Kind of test: Primary qHTS for Identification of Calcium Integrin Binding Protein 1 (CIB1) Competitor (AID 1508620; active = well fitted curve in the direction sought with a large enough effect; an effect the other way counts as inactive or inconclusive; also: top concentration of the series differs between compounds; % is scaled to controls: 0 for no effect and ±100 for the full control effect). In a few lines: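 Fluorescence polarization competition: GST-tagged CIB1 (1 uM final) preincubated with compound 15 min at room temperature, then FITC-labelled alphaIIb peptide (100 nM final) added. After 15 min at room temperature, polarization read at Ex 480/Em 540.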
Sequence of Calcium and integrin-binding protein 1 (Homo sapiens) (Q99828 whole entry, looked up): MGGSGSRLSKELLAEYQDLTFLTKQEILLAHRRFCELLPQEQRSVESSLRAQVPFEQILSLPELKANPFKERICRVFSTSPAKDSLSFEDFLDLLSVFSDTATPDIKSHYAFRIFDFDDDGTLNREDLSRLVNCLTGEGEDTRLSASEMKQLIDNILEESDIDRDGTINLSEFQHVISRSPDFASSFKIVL

The nature of test [7]: A High-Content qHTS Against Drug Library for the Identification of Small Molecules that Inhibit DYT1 Early Onset Primary Dystonia-Associated Cell Pathology (AID 1645839). Also: series mostly up to about 46 µM. A digest of the protocol:
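Cells were seeded and left for 24 h, then dosed with compound alongside tetracycline induction of mutant EGFP-TorsinA. They were incubated for 48 h, fixed in 4% paraformaldehyde, permeabilized and imaged for mislocalization (%pathology) and cell count.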

In test [8] the target is Cytochrome P450 2D6 (Homo sapiens) (UniProt P10635). Kind of test: Cytochrome P450 family 2 subfamily D member 6 (CYP2D6) small molecule antagonists: luciferase biochemical (cell-free) qHTS assay (AID 1645840; active = well fitted curve in the direction sought with a large enough effect in the repeat runs; an effect the other way counts as inactive or inconclusive; also: nearly all actives have a fitted effect of over 55% in size; also: potency is read from the fitted curve at half-maximal effect). In a few lines: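 P450-Glo CYP2D6 system: proluciferin substrate converted by enzyme to luciferin, read by luminescence proportional to activity. Enzyme-substrate mix with compound 10 min at room temperature, then NADPH regeneration 1 h before detection reagent.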
Sequence of Cytochrome P450 2D6 (Homo sapiens) (P10635 whole entry, looked up): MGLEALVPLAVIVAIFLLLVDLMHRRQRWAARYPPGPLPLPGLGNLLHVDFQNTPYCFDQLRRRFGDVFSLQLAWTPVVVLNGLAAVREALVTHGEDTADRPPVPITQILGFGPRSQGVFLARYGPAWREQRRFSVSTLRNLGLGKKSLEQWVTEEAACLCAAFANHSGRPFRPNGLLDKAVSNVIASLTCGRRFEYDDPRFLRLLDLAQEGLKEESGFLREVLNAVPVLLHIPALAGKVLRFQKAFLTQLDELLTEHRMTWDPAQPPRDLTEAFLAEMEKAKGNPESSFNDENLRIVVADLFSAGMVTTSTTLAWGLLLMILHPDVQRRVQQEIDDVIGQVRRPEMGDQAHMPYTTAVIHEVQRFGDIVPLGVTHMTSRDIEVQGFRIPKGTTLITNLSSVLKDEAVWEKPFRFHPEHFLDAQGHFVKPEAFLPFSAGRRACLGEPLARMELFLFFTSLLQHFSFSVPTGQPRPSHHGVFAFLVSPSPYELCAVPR

Test [9] in a line: Confirmatory qHTS for small molecule stabilizers of the endoplasmic reticulum resident proteome: Secreted ER Calcium Modulated Protein (SERCaMP) assay (AID 1508628; active = well fitted curve in the direction sought with a large enough effect; an effect the other way counts as inactive or inconclusive; also: series mostly up to about 76 µM; % is scaled to controls: 0 for no effect and ±100 for the full control effect; nearly all actives have a fitted effect of over 40% in size). A digest of the protocol: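 Reporter secretion upon ER calcium depletion (100 nM thapsigargin, 4 h, 37C) is measured as medium luminescence with coelenterazine, after 16 h compound pretreatment of SH-SY5Y-GLuc-SERCaMP cells; primary at three concentrations up to 38.3 uM, follow-up at 11 (up to 76.6 uM).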

Test [10] in a line: Primary qHTS for small molecule stabilizers of the endoplasmic reticulum resident proteome: Secreted ER Calcium Modulated Protein (SERCaMP) assay (AID 1508630; active = well fitted curve in the direction sought with a large enough effect; an effect the other way counts as inactive or inconclusive; also: % is scaled to controls: 0 for no effect and ±100 for the full control effect). In a few lines: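 The SH-SY5Y reporter protocol was run at 3 concentrations up to 38.3 uM (primary) or 11 concentrations (follow-up): 16 h compound, 100 nM thapsigargin for 4 h, then extracellular luciferase luminescence.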

Test [11] is described as follows: Primary qHTS for inhibitors of SARS-S pseudo-typed particle cell entry (AID 1479145). Also: nearly all actives have a fitted effect of over 45% in size. Also: potency is read from the fitted curve at half-maximal effect.
Test [12] concerns the target Cytochrome P450 3A4 (Homo sapiens) (UniProt P08684). The test is described as follows: Cytochrome P450 family 3 subfamily A member 4 (CYP3A4) small molecule antagonists: luciferase qHTS assay (AID 1645841; active = well fitted curve in the direction sought with a large enough effect in the repeat runs; an effect the other way counts as inactive or inconclusive; also: nearly all actives have a fitted effect of over 45% in size). A digest of the protocol:
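P450-Glo CYP3A4 enzyme with proluciferin substrate preincubated 10 min with compound at room temperature, then NADPH regeneration 1 h. Luciferin detection reagent added for 20 min; luminescence recorded. Ketoconazole positive control.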

Test [13] in a line: Counterscreen qHTS for small molecule stabilizers of the endoplasmic reticulum resident proteome: GLuc-NoTag assay (AID 1508627; active = well fitted curve in the direction sought with a large enough effect; an effect the other way counts as inactive or inconclusive;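 also: series mostly up to about 76 µM; 0% = thapsigargin alone and -100% = DMSO vehicle control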). A digest of the protocol:
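Counterscreen line: SH-SY5Y-GLuc-NoTag. Seed, 5 h; compound, 19 h; thapsigargin 100 nM, 4 h; 37C/5% CO2. Readout: secreted GLuc luminescence, coelenterazine 0.07x final, no lysis.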

Test [14] in a line: Cell Viability qHTS for small molecule stabilizers of the endoplasmic reticulum resident proteome (AID 1508629; active = well fitted curve in the direction sought with a large enough effect; an effect the other way counts as inactive or inconclusive;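 also: human SH-SY5Y neuroblastoma cells carrying the GLuc-SERCaMP reporter; compound exposure about 46 h in total before the viability read; % is scaled to controls: 0 for no effect and ±100 for the full control effect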). As to conditions: cell viability counter-screen, 100 nM thapsigargin for final 4 h.

Records with an inconclusive call do not appear. Unmarked numbers belong to inactive results. Calls of active or inactive are those of the source. Unless noted, calls follow the shape of the full dose curve.

Sequence of Protein phosphatase 1D (Homo sapiens) (O15297 whole entry, looked up): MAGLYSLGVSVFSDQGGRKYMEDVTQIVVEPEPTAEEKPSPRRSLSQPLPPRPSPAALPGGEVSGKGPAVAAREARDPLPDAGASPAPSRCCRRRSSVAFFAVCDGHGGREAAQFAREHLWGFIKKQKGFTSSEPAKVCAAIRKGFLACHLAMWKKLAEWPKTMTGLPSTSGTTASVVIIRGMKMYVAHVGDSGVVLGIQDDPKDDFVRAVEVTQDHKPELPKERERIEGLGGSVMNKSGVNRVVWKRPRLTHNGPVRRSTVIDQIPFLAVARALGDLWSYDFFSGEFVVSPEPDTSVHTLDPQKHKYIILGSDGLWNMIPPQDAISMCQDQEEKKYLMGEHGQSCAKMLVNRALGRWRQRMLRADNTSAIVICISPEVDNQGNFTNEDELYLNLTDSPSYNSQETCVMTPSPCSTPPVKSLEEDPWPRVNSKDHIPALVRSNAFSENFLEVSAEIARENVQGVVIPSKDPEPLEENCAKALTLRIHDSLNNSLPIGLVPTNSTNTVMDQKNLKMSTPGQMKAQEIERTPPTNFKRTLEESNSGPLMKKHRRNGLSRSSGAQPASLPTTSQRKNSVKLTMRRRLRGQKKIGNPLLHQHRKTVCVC
Sequence of Cytochrome P450 3A4 (Homo sapiens) (P08684 whole entry, looked up): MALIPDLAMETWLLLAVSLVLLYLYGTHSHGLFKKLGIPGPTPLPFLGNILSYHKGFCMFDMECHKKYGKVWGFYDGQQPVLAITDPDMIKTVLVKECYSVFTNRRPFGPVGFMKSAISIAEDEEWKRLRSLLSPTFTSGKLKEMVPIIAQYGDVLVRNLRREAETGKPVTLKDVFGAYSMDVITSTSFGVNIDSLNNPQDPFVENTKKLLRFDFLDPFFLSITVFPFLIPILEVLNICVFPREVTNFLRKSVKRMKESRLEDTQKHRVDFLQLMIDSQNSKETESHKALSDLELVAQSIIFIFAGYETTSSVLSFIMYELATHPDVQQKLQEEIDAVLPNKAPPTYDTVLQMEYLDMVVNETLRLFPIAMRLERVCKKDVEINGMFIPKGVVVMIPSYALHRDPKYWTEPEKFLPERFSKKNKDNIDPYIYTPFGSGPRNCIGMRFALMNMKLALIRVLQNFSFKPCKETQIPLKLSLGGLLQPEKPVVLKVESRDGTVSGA

For the compound `C=C1CC[C@@]2(O)[C@H]3Cc4ccc(O)c5c4[C@@]2(CCN3CC2CC2)[C@H]1O5`, the result in [1] was inactive. Further, the Potency result in test [2], in test [3], in test [4], in test [5], in test [6] and in test [7] was “inactive” each time. The Potency in test [8] is 2.75 µM (active).

In the case of `COC[C@@H](NC(C)=O)C(=O)NCc1ccccc1`, the call in test [1] and in test [10] was inactive. Besides, the Potency entry in test [5], in [6], in [9], in test [7] and in [8] was “inactive” throughout.

Turning to `CCCC1CCCCN1` (configuration not stated), the compound was called inactive in test [1]. For the same compound, the Potency entry in test [2], in test [3], in test [4], in [5], in test [6] and in test [7] was “inactive” each time.

Regarding `O=[N+]([O-])c1cc([As](=O)(O)O)ccc1O`, the outcome in test [1], in test [10] and in test [12] was inactive. Besides, the Potency entry in [11], in [2], in test [3], in [4], in test [5] and in [6] was “inactive” each time. The Potency entry in test [7] and in test [8] was “inactive” each time.

With `CC(=O)Nc1cc([As](=O)(O)O)ccc1O`, the compound was called inactive in [1]. The Potency result in test [11], in test [2], in [3], in test [4], in test [5] and in [6] was “inactive” throughout. Also, the Potency entry in test [7] and in [8] was “inactive” in each case.

As for `Clc1ccc(CCC(Cn2ccnc2)Sc2c(Cl)cccc2Cl)cc1` (configuration not stated), the compound was called inactive in test [1] and in test [10]. For the same compound, the Potency entry in test [2], in [4], in [5] and in [6] was “inactive” in each case.

As to `C[C@H]1O[C@@H](O[C@H]2[C@@H](O)C[C@H](O[C@H]3[C@@H](O)C[C@H](O[C@H]4CC[C@@]5(C)[C@H](CC[C@@H]6[C@@H]5CC[C@]5(C)[C@@H](C7=CC(=O)OC7)CC[C@]65O)C4)O[C@@H]3C)O[C@@H]2C)C[C@H](O)[C@@H]1O`, the compound was called inactive in test [1] and in test [10]. In addition, the Potency result in [11] and in [3] was “inactive” in each case.

Consider `CC(C)=CC1C(C(=O)OCc2cccc(Oc3ccccc3)c2)C1(C)C` (configuration not stated), for which the compound was called inactive in test [1] and in [10]. Also, the Potency entry in [11], in test [2], in test [3], in test [4], in test [5] and in test [6] was “inactive” in each case. For the same compound, in [7], the Potency entry was “inactive”.

`CN1CCN(C(=O)O[C@H]2c3nccnc3C(=O)N2c2ccc(Cl)cn2)CC1`: the compound was classed as inactive in test [1] and in [10]. Also, the Potency entry in [11], in test [2], in test [3], in test [4], in test [5] and in [6] was “inactive” throughout. Besides, in test [7], the Potency entry is “inactive”.

Consider `CCN(CC)CCOC(=O)C(O)(c1ccccc1)c1ccccc1`, for which the result in [1] was inactive. The Potency result in test [5], in test [6], in test [13], in [9] and in test [7] was “inactive” throughout. In test [14], the max response was 31.2%.

Consider `C=C1C[C@@H]2[C@H](CC[C@]3(C)C(=O)CC[C@@H]23)[C@@]2(C)C=CC(=O)C=C12`, for which the result in [1] was inactive. The Potency entry in [2], in test [3], in [4], in test [5] and in [6] was “inactive” throughout.

Regarding `Oc1ccccc1-c1ccccc1`, the call in test [1] and in test [10] was inactive. The Potency entry in test [2], in test [3], in [4], in [5], in test [6] and in test [7] was “inactive” in each case.

Turning to `O=P1(NCCCl)OCCCN1CCCl` (configuration not stated), the outcome in [1] and in [10] was inactive. Moreover, the Potency result in test [11], in test [2], in [3], in test [4], in test [5] and in test [6] was “inactive” each time. In addition, the Potency entry in [7] is “inactive”.

With `C[C@]12CC[C@H]3[C@@H](CCC4=CC(=O)CC[C@@H]43)[C@@H]1CC[C@@H]2OC(=O)CCc1ccccc1`, the call in [1], in [10] and in test [12] was inactive. The Potency entry in [11], in test [2], in test [3], in test [4], in test [5] and in test [6] was “inactive” throughout. The Potency result in test [7] was “inactive”.

Take `N[C@@H](Cc1ccc(N(CCCl)CCCl)cc1)C(=O)O`: the compound was classed as inactive in [1] and in test [10]. The Potency in test [11] was 31.6 µM (active). In addition, the Potency result in test [2], in test [3], in [4], in test [6] and in test [7] was “inactive” throughout.

For the compound `Cc1nc(Nc2ncc(C(=O)Nc3c(C)cccc3Cl)s2)cc(N2CCN(CCO)CC2)n1`, the Potency result in [11] and in test [2] was “inactive” in each case.

Take `COc1ccc2c(c1OC)CN1CCc3cc4c(cc3C1C2)OCO4` (configuration not stated): in test [1], the outcome was inactive. Also, the Potency result in [5], in test [6] and in test [7] was “inactive” each time. Further, the Potency in test [8] is 0.0309 µM (active).

For the compound `CC[N+]1(C)CCCC(OC(=O)C(O)(c2ccccc2)c2ccccc2)C1` (configuration not stated), the call in test [1] was inactive. Moreover, the Potency result in test [5], in [6] and in test [7] was “inactive” in each case.

As to `CCOC(=O)C1(c2ccccc2)CCN(CCC(C#N)(c2ccccc2)c2ccccc2)CC1`, in test [1], the compound was called inactive. Moreover, the Potency result in test [5], in [6] and in [7] was “inactive” in each case.

As to `CC12CC3CC(C)(C1)CC(N)(C3)C2`, the Potency result in test [11], in [2], in test [3] and in [4] was “inactive” throughout.

On to `O=C1c2c(O)ccc(O)c2C(=O)c2c(NCCNCCO)ccc(NCCNCCO)c21`, for which the Potency result in test [11] is “inactive”. In addition, the Potency in test [2] was 25.1 µM (active).

Turning to `Cc1ccc(S(=O)(=O)NC(=O)NN2CCCCCC2)cc1`, the Potency entry in test [11], in test [2], in test [3] and in test [4] was “inactive” throughout.

As to `O=C1Cc2cc(CCN3CCN(c4nsc5ccccc45)CC3)c(Cl)cc2N1`, the Potency entry in [11], in test [2], in [3] and in test [4] was “inactive” each time.

These data come from PubChem BioAssay (NCATS).
